IL2 activator = activators of IL-2; activation, % (series mostly up to about 46 µM); AID 652025; 360,000 tested, 0.065% active; IL-2 activation reporter assay, cell-based qHTS; stimulated with anti-CD3/CD4/CD28 beads; in transgenic mouse T cells; in the data active = activation above about 50%; inconclusive = mostly about 30% to 49%; also: 0% is about no effect
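Unstimulated transgenic mouse T cells, 750 per well, received compound and, after 60 minutes, anti-CD3/anti-CD4 bead plus anti-CD28 stimulation. EGFP and DsRed were quantified after 18 hours.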
BRCA1 expr up = activators of BRCA1 expression; MCF7-BRCA1-FFLuc reporter, luminescence, 48 h; response scale: scaled: vehicle 0%, 10 µM genistein 100%; Potency, µM (highest dose often 46.1 µM), without a hit: top-dose activation, hits mostly activators; 380,000 tested, 1.1% active; also: potency is read from the fitted curve at half-maximal effect; nearly all actives have a fitted effect of over 80% in size
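Quantitative HTS in MCF7 cells stably reporting BRCA1 expression via firefly luciferase. Compound treatment lasts 48 h at 37 °C in phenol-red free MEM. Activation is expressed relative to genistein at 10 microM and DMSO.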
Nrf2 activator = Nrf2 pathway activation | AREc32 ARE-luciferase reporter (MCF7-derived line), luminescence, 24 h | Potency, µM (top dose mostly 46.1 µM), for inactives: top-dose activation, most hits filed as activators | 410,000 tested, 0.31% active; also: potency is read from the fitted curve at half-maximal effect; % of control where 0% means no effect; nearly all actives have a fitted effect of over 65% in size
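Reporter line AREc32 (ARE-Fluc), seeded overnight in OPTI-MEM with 5% FBS; compound pin-transferred, 24 hr at 37 deg C, 5% CO2; luminescent read-out.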
a7 integrin act = integrin-mediated muscular dystrophy alleviation activation; alpha7betagal myoblasts, beta-gal FDG fluorescence, 48 h; Potency, µM (top dose mostly 38.3 µM), without a hit: at the highest dose activation, actives largely listed as activators; 350,000 tested, 0.064% active;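 also: potency is read from the fitted curve at half-maximal effect; 100% = response of the positive control SU9516; nearly all actives have a fitted effect of over 60% in size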
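Alpha7betagal+/- myoblasts (passage 13) were plated 16-24 hr, then exposed to compounds (1:260 dilution of DMSO stock) for 48 hours at 37C. After MPER lysis, β-galactosidase reporter activity was read as FDG fluorescence (ex 480/em 540) after 30 minutes.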
N370S GC = N370S glucocerebrosidase modulation, Gaucher chaperone candidate | P04062 | N370S GC spleen homogenate, 4MU-glucoside fluorescence | Potency, µM (doses to about 59.4 µM), for the others: at the top dose activity change, negative = inhibition, usual class: inhibitors | 330,000 tested, 0.092% active | AID 2101;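 also: potency is read from the fitted curve at half-maximal effect; 0% = full enzyme activity and -100% = no enzyme basal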
BCR signal inh = chronic active BCR signaling inhibition. ABC-DLBCL IkBa-CBG/CBR reporter, luminescence ratio, 4 h. Potency, µM (series often up to 46.1 µM), for inactives: at the top dose activity change, negative = inhibition, most hits filed as inhibitors. 340,000 tested, 0.05% active. AID 493014; active = well fitted inhibition curve with a large enough effect in the signal ratio, with a control signal flat, not every such curve was filed as active; inconclusive = small, poorly fitted or top-dose-only effect, or effect the other way, or a change in a side signal; the % refers to the signal ratio;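 also: potency is read from the fitted curve at half-maximal effect; plate controls were basal doxycycline-induced cells for no effect and cells given 10 µM MG132 for full effect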
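Compounds up to 46 uM were incubated four hours with TMD8 cells whose green CBG68 luciferase is fused to IkappaBalpha; red CBR luminescence normalised the signal, and concentration-effect curves were fitted to fusion, red and ratio data.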
* marks the source's active call; other numbers are inactive results; ? = inconclusive; / = no result given; [ ] = another dose, or the depositor's remark. Only some compounds are listed: those with a hit (about 1.4% of all), similar ones and a draw of the others. Unless noted, calls follow the shape of the dose curve; as a rule, active = well fitted curve in the direction sought with a large enough effect; inconclusive = small, poorly fitted or top-dose-only effect, or another doubt; inactive = no such curve, though single readings can be large; an effect the other way counts as inactive or inconclusive.

SMILES	IL2 activator	BRCA1 expr up	Nrf2 activator	a7 integrin act	N370S GC	BCR signal inh
COc1cc2c(NC3CCN(C(C)C)CC3)nc(N3CCCN(C)CC3)nc2cc1OCCOCCN1CCCC1	/	-58%	/	/	/	/
C/C(=N\NC(=O)c1cccs1)c1ccc2c(c1)OCO2	1	8.9µM*	4%	5%	6%	?
O=C(N/N=C/c1ccc2c(c1)OCO2)C1CC1	-5	7.9µM*	0%	27%	-2%	?
Cc1cc(C)n2nc(SCC#N)nc2n1	-2	1%	0%	-19%	6%	-2%
CC(=O)N1CCC(C(=O)Nc2nnc(C(C)C)s2)CC1	/	0%	/	/	/	/
CCCCNC(=O)C(CC)n1c(SCc2cccc(F)c2)nc2ccncc21 (centres undefined)	/	-27%	/	/	/	/
CN(C)CCCNc1cc(C(C)(C)C)nc2c(-c3ccccc3)cnn12	-3	5.6µM*	5%	-16%	?	?
COc1ccc(-c2csc(NCc3ccco3)n2)cc1C	0	6.3µM*	5%	9%	9%	13%
C#CCOCCOCCOCCNc1nc(N2CCN(C(=O)CCCCCCCCCCNC(=O)[C@H](CCCN=C(N)N)n3cc(C[C@@H](C)CC)nn3)CC2)nc(N2CCN(C(=O)CCCCCCCCCCNC(=O)[C@@H]([C@H](C)CC)n3cc(CCCCCN)nn3)CC2)n1	/	/	/	/	5.6µM*	?
CCCN1CNc2c(c(=O)[nH]c(=S)n2CCc2cccc(OC)c2)C1	/	2%	/	/	/	/
N#Cc1ccc(-n2nnc3ccccc3c2=O)c([N+](=O)[O-])c1	0	-26%	0%	6%	/	/
Cc1cccc(C)c1NS(=O)(=O)c1cc2c3c(c1)CC(=O)N3CCC2	-3	1%	-1%	-14%	13%	11%
O=C(Cc1cnn(-c2ccccc2)c1)c1ccc(O)c(O)c1O	0	5.6µM*	3%	-22%	3%	?
CCOC(=O)C1=C(C)c2ccccc2N(C(=O)OC)C1(C)C(=O)OCC (centres undefined)	0	-24%	?	-30%	30%[89.1 µM]	18µM*
Cc1c(C(=O)N2CCc3ccccc32)oc2c1C(=O)CC(C)(C)C2	-1	13µM*	3%	12%	-1%	?
c1cc2c(cc1CNc1ccc(N3CCOCC3)cc1)OCO2	0	4.5µM*	6%	/	/	0%
CCN(Cc1ccccc1)c1ccc(/C=C(\C#N)c2ccccn2)cc1	1	5µM*	3%	13%	8%	?
COc1ccc(N=Nc2ccc(O)c3ncccc23)cc1	-1	-65%	?	-50%	12%	?
CCc1ccc(NS(=O)(=O)c2cc(-c3cnc(C4CC4)o3)ccc2C)cc1	/	-61%	0%	/	/	/
COc1ccc(C(=O)COC(=O)CCNS(=O)(=O)c2ccccc2)c(OC)c1	-1	11%	0%	2%	0%	?
COc1ccccc1NC(CC(=O)c1ccccc1)C(=O)OCC(=O)c1ccc(Br)cc1 (centres undefined)	0	-32%	22µM*	-17%	6%	-13%
COc1ccc(C2=NC(c3ccccc3)=Nc3ccc(C)cc3N2)cc1	/	/	4%	/	/	/
CCCCNC(=S)NNC(=O)CCn1cc(C)cn1	-2	14%	0%	19%	-1%	?
COC(=O)c1ccccc1OCc1cc(=O)oc2ccc(C)cc12	-1	-30%	0%	/	/	/
CN(C)c1ccc(/C=C/c2c(Br)cnc3ccccc23)cc1	/	0%	/	/	/	/
SMILES	IL2 activator	BRCA1 expr up	Nrf2 activator	a7 integrin act	N370S GC	BCR signal inh
CCN(CC)C(=O)c1ccc(/C=C/c2c[nH]c3ccccc23)[n+](C)c1	79*	-11%	0%	-13%	-28%	-1%
CCn1nnc2c(N3CCCC3)ncnc21	/	30%	/	/	/	/
CCOc1ccccc1C1N=C(c2ccc(OC)cc2)CC(c2ccccc2O)N1 (centres undefined)	-1	23%	16µM*	-48%	15%	?
CN(C)c1ccc(/C=C/c2ccnc3ccccc23)cc1Br	/	0%	/	/	/	/
Cc1cn(C)c(CC(=O)N2CCN(c3cccc(C(F)(F)F)c3)CC2)c1C(=O)O	/	/	0%	/	/	?
CN1CCN(C(=O)/C=C/c2ccc3c(c2)OCO3)CC1	0	12%	0%	12%	6%	-1%
Nc1ccc(C(=O)OCC(=O)N2CCOCC2)cc1[N+](=O)[O-]	-3	11µM*	-1%	2%	-1%	?
FC(F)Sc1ccc(Nc2ncnc3nc[nH]c23)cc1	0	3.5µM*	4%	-15%	5%	-14%
COc1cccc(C(=O)Nc2cccc(SC)c2)c1	-3	13µM*	7%	-18%	2%	?
O=C(NN=C1CCN(Cc2ccccc2)CC1)c1ccccc1O	-1	-11%	2%	-34%	1%	?
O=C(NCC(O)c1ccccc1)c1cccs1 (centres undefined)	0	7.1µM*	-1%	7%	5%	?
CC(C)Cn1nc(NS(=O)(=O)c2ccccc2)c2cc3ccccc3nc21	-1	0%[1.84 µM]	0%	12%	-5%	0%
O=C(NC1CCCC1)c1ccc(CS(=O)(=O)Cc2ccccc2F)o1	1	-9%	-1%	4.5µM*	7%	2%
Fc1ccc(N/N=C/c2cccnc2)c(F)c1	2	5.6µM*	11%	9%	3%	-3%
CCOc1ccc(CCNC(=O)c2c3c(nc4ccccc24)C(=O)N(C2CCCCC2)C3)cc1	/	/	1%	/	/	/
CC(=O)Nc1ccc(C(=O)OCCc2ccccc2)cc1	0	5µM*	4%	26%	-1%	?
COc1ccc(-c2nnc(SCC(=O)Nc3ccc(F)cc3)s2)cc1	/	/	-3%	/	/	/
COc1cccc(C(=O)Nc2ccccc2)c1	2	?	3%	13%	9%	?
Cc1ccccc1-c1n[nH]c(=S)n1/N=C/C=C/c1ccco1	1	-17%	13µM*	0%	-4%	?
C/C(=N\NC(=O)c1cc2ccccc2cc1O)c1cccs1	1	2%	0%	?	2%	-7%
O=C(CCCc1ccccc1)Nc1cccc([N+](=O)[O-])c1	2	13µM*	?	-9%	12%	6%
N#Cc1c(SCc2ccc(Cl)cc2)sc(C(=O)c2ccccc2)c1N	3	-32%	11%	5%	23%	?
O=C(C[n+]1cccc2cc(Cl)ccc21)c1ccc2c(c1)CCCC2	/	12%	/	/	/	/
COc1ccc2nc(N3CCCC3)c(C#N)cc2c1	3	37%	1%	0%	-11%	?
c1ccc(CSc2nnc(Cc3ccccc3)o2)cc1	2	13µM*	3%	31%	10%	1%

Screening data: PubChem, National Center for Advancing Translational Sciences (NCATS)
